Assay results as given in PubChem BioAssay (NCI).
This is part of a sample that, as a whole, favours compounds with a hit. Of some 83,000 tested, about 20% had one in any assay.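 Plates (96-well) were seeded with cells, treated with compound at one concentration, and incubated for 48 hours before percent growth was determined.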 Unmarked numbers belong to inactive results. The source made the active and inactive calls. Rule for the calls: active = growth percent below 10; inactive = the rest.

Assays:
Assay in all cases: NCI-60 one-dose screen, 48 h (100 = growth as untreated, 0 = no growth, -100 = all killed)
Details in all cases: 10 µM unless noted
DU-145 prostate = test system: DU-145 prostate
K-562 leukemia = test system: K-562 leukemia
MALME-3M melanoma = test system: MALME-3M melanoma
MDA-MB-231 breast = test system: MDA-MB-231 breast
RXF 393 renal = test system: RXF 393 renal
SF-268 CNS = test system: SF-268 CNS
SF-295 CNS = test system: SF-295 CNS
SF-539 CNS = test system: SF-539 CNS
UACC-257 melanoma = test system: UACC-257 melanoma
M14 melanoma = test system: M14 melanoma
HCT-15 colon = test system: HCT-15 colon
HT29 colon = test system: HT29 colon
SNB-75 CNS = test system: SNB-75 CNS
SNB-19 CNS = test system: SNB-19 CNS
U251 CNS = test system: U251 CNS
PC-3 prostate = test system: PC-3 prostate
SK-MEL-5 melanoma = test system: SK-MEL-5 melanoma
UACC-62 melanoma = test system: UACC-62 melanoma
LOX IMVI melanoma = test system: LOX IMVI melanoma
SK-MEL-28 melanoma = test system: SK-MEL-28 melanoma

SMILES | growth (DU-145 prostate) | growth (K-562 leukemia) | growth (MALME-3M melanoma) | growth (MDA-MB-231 breast) | growth (RXF 393 renal) | growth (SF-268 CNS) | growth (SF-295 CNS) | growth (SF-539 CNS) | growth (UACC-257 melanoma) | growth (M14 melanoma) | growth (HCT-15 colon) | growth (HT29 colon) | growth (SNB-75 CNS) | growth (SNB-19 CNS) | growth (U251 CNS) | growth (PC-3 prostate) | growth (SK-MEL-5 melanoma) | growth (UACC-62 melanoma) | growth (LOX IMVI melanoma) | growth (SK-MEL-28 melanoma)
[O-][n+]1c2ccccc2[n+]([O-])c2c3ccccc3[nH]c21 | 72.6% | 87.7% | 110% | 75.9% | 99.6% | 109% | 69.7% | 91.4% | -31.3% (active) | 98.5% | 78.7% | 77.3% | 82.6% | 85% | 53.2% | 66.4% | 73.5% | 20.7% | 98.3% | 117%
CCN(CC)CCNC(=O)c1cn2ncnc(Oc3ccc(NC(=O)Nc4ccc(Cl)c(C(F)(F)F)c4)cc3)c2c1C | -53.3% (active) | -79.1% (active) | -81.1% (active) | -94.6% (active) | -36.3% (active) | -64.6% (active) | -87.4% (active) | -93.1% (active) | -83.2% (active) | -83.3% (active) | -65.2% (active) | -68.2% (active) | -27% (active) | -83.4% (active) | -78% (active) | -79.2% (active) | -99% (active) | -81.2% (active) | -98.8% (active) | -89.9% (active)
COc1ccc2nc(NC(=O)c3cccnc3Nc3ccc(S(N)(=O)=O)cc3)sc2c1 | 105% | 70.9% | 103% | 106% | 113% | 82.6% | 92.8% | 100% | 113% | 113% | 94.2% | 106% | 74.6% | 99.4% | 97.4% | 71.6% | 89.4% | 82.5% | 100% | 116%
CNCCCNc1nc2ccccc2c2c(=O)c3cc(F)ccc3sc12 | 2.57% (active) | -38.7% (active) | 84.2% | -53.7% (active) | 45.6% | 51.5% | 81.5% | 1.04% (active) | 91.6% | -53.2% (active) | 3.52% (active) | -39.7% (active) | 59.5% | 65% | 2.96% (active) | 39.6% | 73.7% | -1.88% (active) | -96.2% (active) | 50.1%
CCc1ccc2nc(NC(=O)Cc3csc(NC(=O)c4ccco4)n3)sc2c1 | 67% | 64.5% | 59.6% | 67.9% | 73.1% | 43.3% | 77.6% | 34.8% | 101% | 96.7% | 95.5% | 86.5% | 47.1% | 64.4% | 67.3% | 66.1% | 81.6% | 65.9% | 85.7% | 90.9%
CCCCn1c(-c2ccc(C(=O)O/N=C(\N)c3ccc(OC)cc3)cc2)nc(-c2ccccc2)c1-c1ccccc1 | -93.4% (active) | -41% (active) | -51.7% (active) | -6.79% (active) | -49.8% (active) | 9.12% (active) | -40.8% (active) | -77.6% (active) | 43.7% | 51.3% | -47.5% (active) | 21.8% | -31.1% (active) | 23.9% | -52.6% (active) | -7.41% (active) | 41.8% | 29.1% | -93.1% (active) | 47%
COc1ccc(C2C(N)=NNC2c2cccc(O)c2)cc1 (stereo not given) | 125% | 89% | 88.5% | 104% | 97.2% | 99.4% | 92.1% | 95.4% | 107% | 104% | 102% | 104% | 84.7% | 81.3% | 93.6% | 95.6% | 101% | 91.2% | 97.7% | 108%
CCCCC1CCCC12NC(=O)NC2=O (stereo not given) | 109% | 127% | 100% | 107% | 113% | 99.5% | 109% | 113% | 112% | 109% | 103% | 110% | 107% | 104% | 99.5% | 95% | 117% | 93.8% | 88.9% | 113%
